“And” between values parts separate entries of the source, which are not always exact repeats. Equal values may be shown once. Hit rate of the full screen: of about 310,000 compounds, about 17,000 (5.5%) were called active. Not shown: some 11% with an inconclusive outcome. This is one part of a sample in which actives are shown more often than they occur. The call rests on the fitted dose curve; in most records, active means well fitted inhibition curve with a large enough effect; inconclusive means small, poorly fitted or top-dose-only effect, or effect the other way; inactive means no such curve, though single readings can be large or run the other way. Where a structure was tested more than once in an assay, its records may differ in their call.
On the % scale 0 is the no-effect control and ±100 the full control effect; potency means the concentration at half of the fitted maximal effect.

Sequence of Nuclear receptor ROR-gamma (Mus musculus) (P51450 whole entry, looked up, the tested form may be a part): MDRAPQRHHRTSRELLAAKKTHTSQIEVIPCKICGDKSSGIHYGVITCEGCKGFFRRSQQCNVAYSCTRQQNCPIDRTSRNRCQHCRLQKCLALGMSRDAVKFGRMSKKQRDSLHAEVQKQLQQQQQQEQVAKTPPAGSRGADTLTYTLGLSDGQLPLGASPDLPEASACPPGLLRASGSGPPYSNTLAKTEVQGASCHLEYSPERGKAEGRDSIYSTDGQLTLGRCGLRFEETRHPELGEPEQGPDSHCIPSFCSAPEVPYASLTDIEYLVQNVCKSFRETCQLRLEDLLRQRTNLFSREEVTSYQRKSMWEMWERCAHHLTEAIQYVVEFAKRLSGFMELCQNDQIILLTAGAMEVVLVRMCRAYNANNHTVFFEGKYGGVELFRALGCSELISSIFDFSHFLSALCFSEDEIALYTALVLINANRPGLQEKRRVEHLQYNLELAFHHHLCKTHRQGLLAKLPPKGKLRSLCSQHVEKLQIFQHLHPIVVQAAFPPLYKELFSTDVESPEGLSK

The assay has as its target Nuclear receptor ROR-gamma (Mus musculus) (UniProt P51450). The assay can be described thus: qHTS for inhibitors of ROR gamma transcriptional activity. Further: nearly all actives have a fitted effect of over 60% in size. The conditions noted are these: Drosophila S2 Gal4-RORgamma UAS-luciferase reporter, 20 h; series mostly up to 53.6 µM; activity change, negative = inhibition: at the top concentration. From the text: NIH Molecular Libraries Probe Production Network [MLPCN] NIH Chemical Genomics Center [NCGC] MLPCN Grant: R03 DA026211-01 Assay Provider: Dan Littman, New York University Assay Overview: The retinoic acid-related orphan receptor (ROR) gamma is a transcription factor that has a central role in the differentiation of Th17 cells, a subset of T helper cells that secrete the inflammatory cytokines IL-17, IL-17F, and IL-22. Th17 cells have been implicated in graft versus host disease, autoimmune disease and asthma. ROR gamma is induced in naive T helper cells in the presence of TGF-beta combined with IL-6, IL-21, or IL-23, and thereafter directs the expression of the Th17 lineage cytokines. To study the mechanism of action of ROR gamma, an insect cell-based assay was screened. This Drosophila Schneider cell line was stably transfected with two vectors: a gene expressing a fusion of the Gal4 DNA binding domain and ROR gamma transactivation domain under the control of the metallothionine promoter and a Photinus luciferase reporter regulated by the Gal4 binding site enhancer, UAS. […] Small molecule inhibitors of ROR gamma activity are detected by a decrease in luciferase reporter activity.
Assay Protocol Summary: For screening, 600 cells in 4 uL/well were dispensed into white solid 1536-well plates (Grenier) using a solenoid-based dispenser. Following transfer of 23 nL compound or DMSO vehicle by a pin tool, the plates were incubated 1 hr at ambient temperature, and 1 uL/well copper sulfate (700 uM final concentration) was added. The plates were centrifuged 15 s at 1000 RPM and incubated 20 hr at ambient temperature. After addition of 1.5 uL Photinus luciferase detection reagent, the plates were incubated 10 min at ambient temperature and then read by an ViewLux (Perkin Elmer) to detect luminescence. Keywords: NIH Roadmap, MLPCN, MLI, MLSMR, qHTS, NCGC, qHTS, nuclear hormone receptor, retinoic acid-related orphan receptor, ROR gamma
(In general: In qHTS, concentration-response curves come from the screen itself.)
On to `CCc1nnc(NS(=O)(=O)c2ccc(NC(=S)NC(=O)/C=C/c3cccs3)cc2)s1`, for which the “activity change, negative = inhibition” value was 15.5% (inactive).

As to `Cc1nn(-c2ccccn2)c2c1C(c1ccncc1)C1=C(CC(C)(C)CC1=O)N2` (configuration not stated), the “activity change, negative = inhibition” value was -24.6% (inactive).

For `O=C(NC1CCCCC1)c1ccc2c(=O)n(CC3CCCO3)c(=O)[nH]c2c1` (configuration not stated), the “activity change, negative = inhibition” value was -16.1% (inactive).

Consider `C[C@@H](NC(=O)[C@@H]1Cc2ccccc2CN1)C(=O)NC1CCCC1`, for which the “activity change, negative = inhibition” value is 5.75% (inactive).

As for `Cc1cccc(N=C2NN=C(c3c[nH]c4ccccc34)CS2)c1`, the Potency is 4.47 µM (active).

Consider `COC(=O)CN1C(=O)[C@H]2[C@@H](C3CC3)N3C(=O)CN(Cc4ccc(-c5ccccc5)cc4)C(=O)[C@@]3(Cc3ccccc3)[C@H]2C1=O`, for which the “activity change, negative = inhibition” value was 16.4% (inactive).

Take `COc1ccc(CNC(=O)CN(c2ccc(OC)c(Cl)c2)S(=O)(=O)c2ccc(C)cc2)cc1`: the “activity change, negative = inhibition” value is -9.62% (inactive).

Take `COc1ccc(CCNC(=S)NC(=O)/C=C/c2ccc(C)cc2)cc1OC`: the Potency was 3.16 µM (active).

For the molecule `Cc1nonc1NC(=O)c1ccccc1Br`, the “activity change, negative = inhibition” value was -2.61% (inactive).

With `COCCOC1CCN(C(=O)c2ccc(OC)c(OC3CCN(C(C)C)CC3)c2)CC1`, the “activity change, negative = inhibition” value was -3.76% (inactive).

For `O=C(CCl)NNc1cccc(Cl)n1`, the “activity change, negative = inhibition” value was 30% (inactive).

On to `Cc1ccc(NC(=O)c2oc(=O)c3ccccc3c2-c2ccccc2)c(C)c1`, for which the “activity change, negative = inhibition” value is 1.68% (inactive).

Turning to `O=C(COc1ccc(Cl)cc1Cl)N/N=C/c1ccccn1`, the Potency was 12.6 µM (active).

Turning to `COc1ccc(C(=O)NCc2nnc(SCC(=O)Nc3cccc(OC)c3)o2)cc1`, the “activity change, negative = inhibition” value is 5.26% (inactive).

For `CCOC(=O)c1ccc(N2C(=O)CC(Sc3nc(O)c(CC)c(=O)[nH]3)C2=O)cc1` (configuration not stated), the “activity change, negative = inhibition” value was -0.429% (inactive).

With `O=C(CCc1ccccc1)Nc1ccnn1C1CCN(Cc2ccc(OCCO)cc2)CC1`, the “activity change, negative = inhibition” value was -4.43% (inactive).

As to `Cc1ccc(NC(=O)Cn2nc(C)c3ccccc3c2=O)c(C)c1`, the “activity change, negative = inhibition” value was 16.6% (inactive).

Consider `COc1ccc(NC(=S)N2CCc3cc(OC)c(OC)cc3C2)cc1`, for which the “activity change, negative = inhibition” value is 0.935% (inactive).

With `CCOC(OCC)c1ccc(/C=C\c2nccc(N)n2)cc1`, the “activity change, negative = inhibition” value is -4.15% (inactive).

Regarding `CN(C(=O)CN1C(=O)/C(=C/c2ccc(Cl)cc2)SC1=S)C1CCS(=O)(=O)C1` (configuration not stated), the “activity change, negative = inhibition” value was -12.4% (inactive).

As for `CCCCC(CCC(=O)Nc1ccc(C(=O)OCC)cc1)C(=O)O` (configuration not stated), the “activity change, negative = inhibition” value is -35% (inactive).

On to `C=C1CCN(C(CC(C)C)C(=O)N2CCOCC2)S(=O)(=O)c2ccccc21` (configuration not stated), for which the “activity change, negative = inhibition” value was 7.59% (inactive).

For the molecule `Cc1ccc(NC2CCCN(C(=O)CCc3cn[nH]c3)C2)cc1C` (configuration not stated), the “activity change, negative = inhibition” value was 14.3% (inactive).

For `COc1cccc2c(N/N=C/c3ccco3)cc(C)nc12`, the “activity change, negative = inhibition” value is -25.1% (inactive).

Take `Nc1ccc(-c2sc(N)nc2-c2ccccc2)cc1`: the “activity change, negative = inhibition” value is -17.2% (inactive).

On to `CN(C)C(=O)c1cc(Br)ccc1Cl`, for which the “activity change, negative = inhibition” value is 5.62% (inactive).

Regarding `C=CCn1c(C23CC4CC(CC(C4)C2)C3)n[nH]c1=S`, the Potency was 2.82 µM (active).

In the case of `COCc1nc2ccccc2n1Cc1ccccc1Br`, the Potency was 6.31 µM (active).

Consider `CCCCOC(=O)c1[nH]c(C)c(C(=O)OC)c1C`, for which the “activity change, negative = inhibition” value is 7.72% (inactive).

Consider `CC(NC(=O)COc1ccc(-c2ccccc2)cc1)C1CCCO1` (configuration not stated), for which the “activity change, negative = inhibition” value is -0.806% (inactive).

For the molecule `O=C1C(=O)N(CC2COc3ccccc3O2)c2ccccc21` (configuration not stated), the “activity change, negative = inhibition” value was -0.423% (inactive).

`COc1ccc(OC)c(NC(=O)C2CCCN2S(=O)(=O)c2cccc3nsnc23)c1` (configuration not stated): the “activity change, negative = inhibition” value is -27.5% (inactive).

Take `C/C(=N\Nc1nc(Nc2ccccc2)nc(N2CCOCC2)n1)c1cccs1`: the Potency is 14.1 µM (active).

In the case of `Cc1cc(C)c(C#N)c(SCC(=O)Nc2ccccc2)n1`, the “activity change, negative = inhibition” value is -8.89% (inactive).

As to `COC(=O)C1=CN(c2ccc(F)c(F)c2)C=C(C(=O)OC)C1c1ccc([N+](=O)[O-])cc1`, the “activity change, negative = inhibition” value is -7.43% (inactive).

Take `CN1CCN(Cc2nc3cc(NC(=O)COc4ccc([N+](=O)[O-])cc4)ccc3n2C)CC1`: the “activity change, negative = inhibition” value is -7.74% (inactive).

On to `O=c1nc(N/N=C/c2ccco2)cn[nH]1`, for which the “activity change, negative = inhibition” value is -16.9% (inactive).

Regarding `COc1ccc(CNS(=O)(=O)c2cc(-c3cc(C)no3)ccc2C(C)C)cc1`, the “activity change, negative = inhibition” value is 31.8% (inactive).

In the case of `Cc1cccc(C(=O)Nc2ccc(C(=O)N/N=C/c3cccc(C)n3)cc2)c1`, the “activity change, negative = inhibition” value was 1.91% (inactive).

As to `Cc1n[nH]c(=O)c2c1nnn2Cc1ccc(F)cc1`, the “activity change, negative = inhibition” value is 1.18% (inactive).

Take `COc1ccc(N2C(=O)CC(SC(C)C)C2=O)cc1` (configuration not stated): the “activity change, negative = inhibition” value was 4.5% (inactive).

With `Cc1ccc(Cl)cc1NC(=S)N(CCN(C)C)Cc1cccs1`, the Potency is 11.2 µM (active).

For the molecule `CN(C)N1C(N)=C(C#N)C(c2ccc(Br)cc2)C2=C1CCCC2=O` (configuration not stated), the “activity change, negative = inhibition” value was 3.08% (inactive).

In the case of `COc1ccc(/C=C/c2noc(-c3ccccc3OC(C)=O)n2)cc1`, the Potency was 11.2 µM (active).

For the molecule `Cn1cc(C(=O)c2ccc(Cl)cc2Cl)cc1C(=O)NN`, the “activity change, negative = inhibition” value was 1.5% (inactive).

As for `CCOc1ccccc1Nc1ccc2nonc2c1[N+](=O)[O-]`, the “activity change, negative = inhibition” value was 7.05% (inactive).

Regarding `O=C(NCCCc1ccccc1)C1CCC(=O)N(CCc2ccc(Cl)cc2)C1` (configuration not stated), the “activity change, negative = inhibition” value was 39.6% (inactive).

On to `NC(=O)c1oc2ccccc2c1NC(=O)Cc1ccccc1`, for which the activity change, negative = inhibition is -17.9% [at 1.91 µM] (inactive).

Consider `O=C(/C=C/c1ccc(F)cc1)NCCNC(=O)/C=C/c1ccc(F)cc1`, for which the “activity change, negative = inhibition” value was 29.2% (inactive).

Turning to `COc1ccc(-n2nc(C(=O)NCC(=O)N3CCN(c4ccccc4OC)CC3)c3ccccc3c2=O)c(OC)c1`, the “activity change, negative = inhibition” value was -0.376% (inactive).

As for `CC/C(=N\NC(=S)NC(C)C)c1ccc(OC(F)F)cc1`, the Potency is 0.562 µM (active).

Take `CC1CCCN(CCCNC(=O)CN2C(=O)COc3ccc(S(=O)(=O)N4CCOCC4)cc32)C1` (configuration not stated): the “activity change, negative = inhibition” value is -12.2% (inactive).

Consider `CCOc1ccccc1N1C(=O)CC(Sc2nccc(C)n2)C1=O` (configuration not stated), for which the Potency was 25.1 µM (active).

On to `COc1ccccc1OCCNCC(O)COc1cccc2[nH]c3ccccc3c12` (configuration not stated), for which the Potency result is “inactive and 1 µM (active)”.

With `O=C(Cn1nc(C(=O)O)c2ccccc2c1=O)Nc1ccc(F)cc1`, the “activity change, negative = inhibition” value is 18.6% (inactive).

Consider `CCOC(=O)[C@H]1[C@H]2COc3cc(OC)ccc3[C@@H]2N2C(=O)N(c3ccc(Br)cc3)C(=O)[C@@]12C`, for which the “activity change, negative = inhibition” value was 25.7% (inactive).

Take `COc1ccccc1CNC(=O)c1ccc(N(C)S(=O)(=O)c2ccc(C)cc2)cc1`: the “activity change, negative = inhibition” value is 2.62% (inactive).

`CCOC(=O)c1ccccc1NS(=O)(=O)c1c(C)nc2sccn2c1=O`: the “activity change, negative = inhibition” value was 35.7% (inactive).

Consider `COC(CNC(=O)c1ccc2c(c1)ncn2-c1cc(C)cc(C)c1)OC`, for which the “activity change, negative = inhibition” value is 9.19% (inactive).

For the molecule `CSc1ncc(C(=O)Nc2ccc(C)cc2C)c(C)n1`, the “activity change, negative = inhibition” value was 11.4% (inactive).

Take `CCCC1CCC(=NNC(=S)NCCc2ccccc2)CC1` (configuration not stated): the Potency is 5.01 µM (active).

Consider `O=C1c2ccccc2S(=O)(=O)N1Cc1c(F)cccc1Cl`, for which the “activity change, negative = inhibition” value is 14.6% (inactive).

In the case of `CC(NC(=O)c1ccc(Cl)cc1)C(=O)N1CCCCC1` (configuration not stated), the “activity change, negative = inhibition” value was -4.9% (inactive).

With `COc1ccc(/C=C(\C#N)c2c[nH]c3ccccc23)cc1`, the “activity change, negative = inhibition” value is -6.22% (inactive).

Regarding `C/[N+]([O-])=C\c1ccc([N+](=O)[O-])o1`, the Potency was 11.2 µM (active).

For `Cc1ccc(O)c(/C=N/NC(=O)COc2ccc3c(C)cc(=O)oc3c2)c1`, the Potency was 2.51 µM (active).

As to `Cc1ccccc1NC(=O)C1CCN(C(=O)NC2CCCCC2)CC1`, the “activity change, negative = inhibition” value is -26.7% (inactive).

The values are drawn from PubChem BioAssay AID2551 (National Center for Advancing Translational Sciences (NCATS), 2010).
